High-throughput results from PubChem BioAssay.
Sampled rows, rich in hits. Any-hit rate of the full collection: about 2.7%.
LDHA inh: LDHA (human) enzyme inhibition; P00338; purified LDHA, NADH/diaphorase-resazurin fluorescence; active compounds read low; activity change, % (values are at about 110 or 230 µM); actives 0.15% (n = 480,000); in the data active = activity change below about -30%; inconclusive = mostly about -25% to -30%
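Human LDH5 at 2 nM final in Tris HCl pH 7.4 with 0.06 mM NADH and 0.2 mM pyruvate, reacted 5 minutes at room temperature. Remaining NADH coupled via diaphorase/resazurin; resorufin fluorescence read at 0 and 20 minutes, normalized to enzyme-free and DMSO wells.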
Nrf2 ARE act: activates Nrf2 signaling; AID 624171; Potency, µM (doses to about 46.1 µM), hits mostly activators; actives 0.31% (n = 410,000); AREc32 ARE-luciferase reporter (MCF7-derived line), luminescence, 24 h; note: nearly all actives have a fitted effect of over 65% in size
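AREc32_Fluc, 1000 cells/well, OPTI-MEM + 5% FBS, o/n 37 deg C 5% CO2; 23 nL cpd by pin tool, 24 hr; Steady-Glo 30 min RT, luminescence.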
ERG Ets-DNA blk: blocks human ERG Ets domain binding to DNA | P11308 | fluorescence polarization, His-ERG Ets domain / labelled DNA | Potency, µM (highest dose often 76.9 µM), hits mostly inhibitors | actives 0.028% (n = 370,000) | AID 624246; active = well fitted inhibition curve with a large enough effect in the polarisation, with a control signal flat; inconclusive = small, poorly fitted or top-dose-only effect, or effect the other way, or a change in a side signal; inactive = no such curve, though single readings can be large or run the other way; the % refers to the polarisation;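 note: polarization taken with two DNA probes labelled with fluorescein and Texas red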
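His-tagged ERG Ets domain (1 uM in the protein solution; 300mM KCl, 50mM Tris-HCl, 1mM EDTA, 1mM DTT, pH 7.5) received compound, then a probe mix of 5 nM fluorescein-DNA and 100nM Texas-615-DNA. Fluorescence polarization was read for both dyes.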
Nrf2 block: inhibitors of Nrf2 signaling | A549 ARE-Fluc reporter, luciferase luminescence, 18-24 h | Potency, µM (top dose mostly 46 µM), hits mostly inhibitors | actives 2.1% (n = 360,000) | AID 504444; note: nearly all actives have a fitted effect of over 60% in size
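A549 ARE_Fluc cells, 5000/well, 5% FBS OPTI-MEM; compounds in dose-response, 18-24 h at 37 °C/5% CO2; CellTiter-Fluor viability read (Ex 405/Em 525), then BugLite luciferase luminescence = Nrf2 activity.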
ALOX12 inh: inhibitors of human 12S-lipoxygenase ALOX12; P18054; purified 12hLO, xylenol orange hydroperoxide absorbance; Potency, µM (titrated, usually from 108 µM), usual class: inhibitors; actives 1.1% (n = 580,000); AID 1671190
Target sequence (P18054 whole entry, looked up): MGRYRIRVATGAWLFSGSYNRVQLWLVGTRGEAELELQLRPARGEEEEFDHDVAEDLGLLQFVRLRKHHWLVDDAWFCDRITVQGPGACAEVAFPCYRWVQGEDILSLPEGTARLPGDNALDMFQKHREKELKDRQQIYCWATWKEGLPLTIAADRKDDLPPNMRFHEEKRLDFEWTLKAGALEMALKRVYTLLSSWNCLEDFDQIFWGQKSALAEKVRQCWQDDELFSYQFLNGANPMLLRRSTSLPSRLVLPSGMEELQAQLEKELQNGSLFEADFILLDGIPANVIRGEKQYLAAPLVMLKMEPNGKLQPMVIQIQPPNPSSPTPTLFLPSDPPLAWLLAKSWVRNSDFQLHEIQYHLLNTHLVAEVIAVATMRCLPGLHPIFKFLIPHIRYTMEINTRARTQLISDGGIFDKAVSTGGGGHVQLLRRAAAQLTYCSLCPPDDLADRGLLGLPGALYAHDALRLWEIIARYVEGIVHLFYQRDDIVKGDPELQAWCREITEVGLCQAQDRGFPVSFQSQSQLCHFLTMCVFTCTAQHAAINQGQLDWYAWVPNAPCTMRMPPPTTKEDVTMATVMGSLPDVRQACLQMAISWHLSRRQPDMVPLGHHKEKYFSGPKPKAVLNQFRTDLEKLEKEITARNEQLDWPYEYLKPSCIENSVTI
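Hydroperoxide product was detected by ferrous iron/xylenol orange as the 573 to 405 nm absorbance ratio. Arachidonic acid at 40 uM (final) was turned over for 30 min at room temperature by 150 nM human 12hLO, pH 7.0 Hepes buffer, after 15 min compound preincubation.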
A549 viability: counter-screen for Nrf2 inhibitors: cytotoxicity in A549 cells; A549 ARE-Fluc cells, CellTiter-Fluor viability, 18-24 h; Potency, µM (doses to about 46 µM), hits mostly inhibitors; actives 0.16% (n = 390,000)
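A549 ARE_Fluc cells in 5% FBS OPTI-MEM were exposed to compounds in concentration-response for 18-24 h at 37 deg C. Viability was read by CellTiter-Fluor fluorescence (Ex 405/Em 525) after 30 min, before the luciferase read.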
Numbers stand for hits; [ ] = dose if it differs, or a comment. Unless noted, calls come from the whole dose curve; as a rule, active = well fitted curve in the direction sought with a large enough effect; inconclusive = small, poorly fitted or top-dose-only effect, or another doubt; inactive = no such curve, though single readings can be large; an effect the other way counts as inactive or inconclusive.

Screening Cc1ccc(NC(=O)COc2ccc(-c3nn(C)c(=O)c4ccccc34)cc2)c(C)c1 returned LDHA inh inactive, Nrf2 ARE act inactive, ERG Ets-DNA blk inactive, Nrf2 block 18µM, ALOX12 inh inactive and A549 viability inactive.
For CCCCn1c(O)c(C(CC)=Nc2ccc(OCC)cc2)c(=O)[nH]c1=O the results were LDHA inh inactive, Nrf2 ARE act inactive, ERG Ets-DNA blk inactive, Nrf2 block 13µM, ALOX12 inh inactive and A549 viability inactive.
Screening Cc1ncc2c(n1)C[C@@H]1CC[C@H]2N1C(=O)c1cccs1 returned ALOX12 inh inactive.
COc1ccc(-c2cc([C@H]3CN4CC[C@H]3C[C@@H]4CNC(=O)Nc3cccc4ccccc34)n(C)n2)cc1OC was read as ALOX12 inh inactive.
For Cc1cc2c(c(=O)o1)C1(C(=O)Nc3ccccc31)C(C(=O)OCc1ccccc1)=C(N)O2 (stereo not drawn) the results were LDHA inh inactive and ALOX12 inh inconclusive.
CCCCn1c(O)c(C(CC)=Nc2ccc(OC)cc2OC)c(=O)[nH]c1=O was read as LDHA inh inactive, Nrf2 ARE act inactive, ERG Ets-DNA blk inactive, Nrf2 block inconclusive, ALOX12 inh inactive and A549 viability inactive.
COC1C(O)C(C)OC(OC2CCC3(C)C(CC[C@@H]4[C@@H]3CCC3(C)C(C5=CC(=O)OC5)C(O)CC43O)C2)C1O (stereo partly drawn) was read as LDHA inh inactive and ALOX12 inh inconclusive.
For Cn1nc(C2CCCCC2)cc1[C@H]1CN2CC[C@H]1C[C@@H]2CN the results were ALOX12 inh inactive.
COc1ccc(CCNC(=O)c2ccc3c(c2)N=C(C)c2cc(C)ccc2S3)cc1OC was read as LDHA inh inactive, Nrf2 ARE act inactive, ERG Ets-DNA blk inactive, Nrf2 block 15µM, ALOX12 inh inactive and A549 viability inactive.
Screening Cc1ccc(C)c(NC(=O)CN2C(=O)CN=C(c3ccc(F)cc3)c3c2sc(C)c3C)c1 returned LDHA inh inactive and ALOX12 inh inactive.
For O=C(c1ccco1)N1CCN(C(=O)c2ccc(COc3ccc(Cl)cc3Cl)o2)CC1 the results were LDHA inh inactive, Nrf2 ARE act inactive, ERG Ets-DNA blk inactive, Nrf2 block 26µM, ALOX12 inh inactive and A549 viability inactive.
Screening CCC[N+]12CCC(CC1)C(=C(c1ccccc1)c1ccccc1)C2 returned LDHA inh inactive, Nrf2 ARE act inactive, ERG Ets-DNA blk inactive, Nrf2 block inactive, ALOX12 inh inactive and A549 viability inactive.
O=c1[nH]c(=S)n(CCC2=CCCCC2)c(O)c1/C=N/Nc1ccccc1 was read as LDHA inh inactive, Nrf2 ARE act inactive, ERG Ets-DNA blk inactive, Nrf2 block inactive, ALOX12 inh 35µM and A549 viability inactive.
Screening Cc1ccc(-c2nc(N3CCOCC3)s[n+]2-c2ccccc2)cc1 returned LDHA inh inactive, Nrf2 ARE act inactive, ERG Ets-DNA blk inactive, Nrf2 block inconclusive, ALOX12 inh 20µM and A549 viability inactive.
`CC1N(C)c2cc(NC(=O)c3ccco3)c(P(=O)(Nc3ccc([N+](=O)[O-])cc3)N3CCOCC3)cc2C1(C)C` (stereo not drawn) gave LDHA inh inactive, Nrf2 ARE act inactive, ERG Ets-DNA blk inactive, Nrf2 block 16µM, ALOX12 inh inactive and A549 viability 21µM.
For NC(=O)c1cc(N2CC2)c([N+](=O)[O-])cc1[N+](=O)[O-] the results were LDHA inh inactive, Nrf2 ARE act inactive, ERG Ets-DNA blk inactive, Nrf2 block 13µM, ALOX12 inh inactive and A549 viability inconclusive.
`CCCC[N+]12CCC(CC1)C(=C(c1ccccc1)c1ccccc1)C2` gave LDHA inh -106, Nrf2 ARE act inactive, ERG Ets-DNA blk inactive, Nrf2 block inactive, ALOX12 inh inconclusive and A549 viability inactive.
`c1ccc(C2=NOC3(CCCN(Cc4cccnc4)C3)C2)nc1` (stereo not drawn) gave ALOX12 inh inactive[6.33 µM].
`Cc1cc(C)n(-c2ccc(NN=C(C#N)C#N)cc2)n1` gave LDHA inh inactive, Nrf2 ARE act inactive, ERG Ets-DNA blk inactive, Nrf2 block inconclusive, ALOX12 inh inconclusive and A549 viability inactive.
Cc1cccc(OCC(=O)N2[C@H]3CC[C@@H]2c2cnc(-c4ccc(F)cc4)nc2C3)c1 was read as ALOX12 inh inactive.
CCOC(=O)[C@]12Cc3cc(C)ccc3[C@H]1N(Cc1ccccc1)C(=O)c1ccccc12 was read as LDHA inh inactive, Nrf2 ARE act inactive, ERG Ets-DNA blk inactive, Nrf2 block 23µM, ALOX12 inh inactive and A549 viability inconclusive.
`Oc1ccc(/C=N/NP(=S)(c2ccccc2)c2ccccc2)cc1O` gave LDHA inh inactive, Nrf2 ARE act inactive, ERG Ets-DNA blk inactive, Nrf2 block inactive, ALOX12 inh 32µM and A549 viability inactive.
CC(=O)OC1CC(OC2C(O)CC(OC3C(O)CC(OC4CCC5(C)C(CCC6C5CCC5(C)C(C7=CC(=O)OC7)CCC65O)C4)OC3C)OC2C)OC(C)C1OC1OC(CO)C(O)C(O)C1O (stereo not drawn) was read as LDHA inh inactive, Nrf2 ARE act inactive, ERG Ets-DNA blk inactive, Nrf2 block 0.037µM, ALOX12 inh inactive and A549 viability inconclusive.
`CCN(CC)S(=O)(=O)c1ccc(NN=C(C#N)C#N)cc1` gave LDHA inh inactive, Nrf2 ARE act inactive, ERG Ets-DNA blk inactive, Nrf2 block inactive, ALOX12 inh inconclusive and A549 viability inconclusive.
`COC(=O)C1=C(c2ccc(C(C)=O)cc2)C[C@@H]2CC[C@H]1N2C(=O)N1CCC(O)(c2ccc(Cl)cc2)CC1` gave LDHA inh inactive, Nrf2 ARE act inactive, ERG Ets-DNA blk inactive, Nrf2 block 23µM, ALOX12 inh inactive and A549 viability inactive.
Screening N#CCCNCc1cccnc1 returned LDHA inh inactive and ALOX12 inh inactive.
NNCc1cccnc1 was read as LDHA inh inactive and ALOX12 inh inconclusive.
Screening O=C(O)COc1ccc(Cl)cc1Cl returned LDHA inh inactive, Nrf2 ARE act inactive, ERG Ets-DNA blk inactive, Nrf2 block inactive, ALOX12 inh inactive and A549 viability inactive.
N#CC(C#N)=NNc1ccc([N+](=O)[O-])cc1 was read as LDHA inh inactive, Nrf2 ARE act inactive, ERG Ets-DNA blk inactive, Nrf2 block inactive, ALOX12 inh inconclusive and A549 viability 21µM.
`C1CCN(c2nc(N/N=C3\CN4CCC3CC4)nc(N3CCCCC3)n2)CC1` gave LDHA inh inactive and ALOX12 inh inactive.
Screening CCC(=NCc1cc(OC)cc(OC)c1)c1c(O)n(C)c(=O)n(C)c1=O returned LDHA inh inactive, Nrf2 ARE act inactive, ERG Ets-DNA blk inactive, Nrf2 block 23µM, ALOX12 inh inactive and A549 viability inconclusive.
